Screening results from PubChem BioAssay.
Compounds with a hit are over-represented: about 1.6% of the library has one in this group of screens.
KCNQ2 pot: potentiators of rat KCNQ2 potassium channel. CHO-K1 KCNQ2, FluxOR thallium flux fluorescence; hits give high values. B-score at 10 µM. hit rate 0.54% among 310,000. AID 2239;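 active = fluorescence ratio B-score at least 3 SD of library B-scores, with initial fluorescence B-score within 3 of them, cut at about 5.3 in these data; same plate scores as AID 2156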;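 also: B-score of peak minus minimum over baseline fluorescence ratio after K+ and Tl+ stimulus; positive B-score means potentiation of KCNQ2 with more thallium influx and brighter signal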
KCNQ2 inh: blocks the rat KCNQ2 potassium channel. O88943. CHO-K1 KCNQ2, FluxOR thallium flux, 20 min; hits give low values. B-score at 10 µM. hit rate 1.1% among 310,000;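 active = fluorescence ratio B-score at most minus 3 library SDs, with starting brightness B-score within 2 library SDs, cut at about -5.5 in these data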
Kir21 confirm: confirmation of mouse Kir2.1 potassium channel inhibitors; shares compounds with KCNQ2 pot; Kir2.1-expressing cells, FluxOR thallium flux fluorescence; hits give low values; Tl flux remaining, % of negative control (hits give low values), % at 10 µM; hit rate 41% among 2,300;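 active = Primary-screen hit whose thallium flux fell at least 3 control SD below untreated wells in both duplicates, with normal baseline fluorescence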;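 also: 0% = blank wells without stimulus and 100% = stimulated no-compound controls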
HEK293 Tl flux: parental HEK293 activity in Kir2.1 inhibitor counter-screen; FluxOR signal as % of negative control (100 = no effect), % at 10 µM; shares compounds with KCNQ2 pot; parental HEK293 cells, FluxOR thallium flux fluorescence; 0% = unstimulated blank wells; hit rate 19% among 2,300;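 active = dye signal at least 3 control SD above or below untreated wells in both duplicates, raw fluorescence within 3, either direction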;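 also: percent is based on the flux ratio of peak minus minimum fluorescence over baseline F0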
CHO-K1 ctr: alters thallium flux in parental CHO-K1 cells, KCNQ2 counter-screen. AID 2282. activity increase over 3SD of controls, % at 10 µM. shares compounds with KCNQ2 pot. hit rate 43% among 1,200. FluxOR thallium flux fluorescence; zero = vehicle mean+3SD, 100% = vehicle-minus-blank window;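 active = signal rise of at least 3 SD above the untreated control mean, in both duplicate wells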;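 also: counter screen of KCNQ2 potentiator hits so any rise reflects channel-independent effects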
KCNQ1 pot spec: human KCNQ1 counter-target activity of KCNQ2 potentiators; shares compounds with KCNQ2 pot; CHO KCNQ1 stable, FluxOR thallium flux fluorescence; beyond 3SD, as % of vehicle-control signal; activation over 3SD threshold, % at 10 µM; hit rate 28% among 1,200;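 active = fluorescence ratio rise of at least 3 SD of vehicle wells above their mean, in both replicate wells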;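 also: 0% = vehicle mean plus 3 SD and 100% = vehicle minus unstimulated blank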
Target sequence (P51787 whole entry, looked up): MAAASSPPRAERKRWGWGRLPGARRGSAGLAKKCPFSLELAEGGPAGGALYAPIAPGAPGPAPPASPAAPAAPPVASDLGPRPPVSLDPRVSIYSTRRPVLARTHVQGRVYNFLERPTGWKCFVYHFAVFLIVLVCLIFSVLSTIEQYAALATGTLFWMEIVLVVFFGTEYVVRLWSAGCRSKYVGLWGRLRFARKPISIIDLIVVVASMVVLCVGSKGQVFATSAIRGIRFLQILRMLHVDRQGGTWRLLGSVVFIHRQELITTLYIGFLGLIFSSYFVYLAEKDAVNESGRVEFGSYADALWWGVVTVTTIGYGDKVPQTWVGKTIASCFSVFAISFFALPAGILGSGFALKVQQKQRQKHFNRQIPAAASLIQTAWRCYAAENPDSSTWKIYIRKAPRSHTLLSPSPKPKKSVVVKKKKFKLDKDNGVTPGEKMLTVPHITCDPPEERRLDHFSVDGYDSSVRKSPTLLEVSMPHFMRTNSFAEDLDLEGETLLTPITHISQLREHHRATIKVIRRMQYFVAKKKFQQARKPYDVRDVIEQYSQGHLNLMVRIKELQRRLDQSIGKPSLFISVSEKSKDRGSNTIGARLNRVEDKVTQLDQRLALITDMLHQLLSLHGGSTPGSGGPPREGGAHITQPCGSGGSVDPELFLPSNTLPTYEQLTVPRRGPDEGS
KCNQ2 pot confirm: rat KCNQ2 channel potentiator confirmation; hit rate 68% among 1,200; AID 2287; CHO-KCNQ2 cells, FluxOR thallium flux fluorescence; shares compounds with KCNQ2 pot; potentiation, less the hit threshold, % at 10 µM;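 active = fluorescence ratio rising 3 SD or more over the vehicle control mean in both replicates, plus primary screen hit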;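 also: peak minus minimum thallium fluorescence divided by baseline after K/Tl stimulus; 0% = vehicle mean plus 3 SD and 100% = vehicle minus unstimulated blank difference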
Kir2-1 sel: selectivity of KCNQ2 potentiators: effect on mouse Kir2.1 | shares compounds with KCNQ2 pot | HEK293 Kir2.1, FluxOR thallium flux fluorescence | hit rate 2% among 1,200 | activity over 3SD threshold, % at 10 µM;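 active = fluorescence ratio rise of at least 3 SD above the vehicle-control mean, seen in both replicates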;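 also: 0% = vehicle mean plus 3 SD and 100% = vehicle minus no-stimulus blank window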
KCNQ2 W236L pot: rat KCNQ2 W236L mutant potentiation by KCNQ2 potentiators; shares compounds with KCNQ2 pot; CHO KCNQ2-W236L, automated patch clamp current; current increase over 3SD of negative controls (%), hits give high values, % at 25 µM; hit rate 10% among 940; AID 2558;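 active = current increase at least 3 SD of the untreated controls above them in both duplicate recordings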
An asterisk follows results filed as active; i = inactive; x = no result given.

SMILES | KCNQ2 pot | KCNQ2 inh | Kir21 confirm | HEK293 Tl flux | others
Cn1c(SCCC#N)nnc1-c1ccc(F)cc1 | 0.45 | i | x | x
O=C1C=CC(=O)N1CCNc1ncc(C(F)(F)F)cc1Cl | x | i | 73.5%* | i
C=CCNc1nc(NCc2ccccc2)c(C#N)c2c1CN(C)CC2 | x | i | 42.0%* | i
COc1ccc(OC)c(N(CC(=O)N2CCCC2)S(C)(=O)=O)c1 | 0.83 | i | x | x
COc1ccccc1/C=C\C(=O)NCC(=O)N/N=C(\C)Cc1ccccc1 | x | i | x | x
CCOC(=O)C1=C(C)NC(C)=C(C(=O)OCC)C1c1cn(-c2ccccc2)nc1-c1ccco1 | 11.4* | i | i | i | CHO-K1 ctr=16.8*;KCNQ1 pot spec=85.5*;KCNQ2 pot confirm=-12.1;Kir2-1 sel=-16.8
CCn1c(=S)[nH]c2c(c1=O)C(C)(C)Cc1ccccc1-2 | 12.3* | i | i | 288.5%* | CHO-K1 ctr=4.3*;KCNQ1 pot spec=-14.6;KCNQ2 pot confirm=27.8*;Kir2-1 sel=-22.6;KCNQ2 W236L pot=i
CC1(/[N+]([O-])=C\c2ccccc2F)CCCCC1=O (centres undefined) | x | i | x | x
CC(C)c1ccc(C(C)NC(=S)NC2CCCCC2)cc1 (centres undefined) | 16.4* | i | i | i | CHO-K1 ctr=-2.7;KCNQ1 pot spec=-20.1;KCNQ2 pot confirm=39.4*;Kir2-1 sel=-42.1;KCNQ2 W236L pot=i
O=c1c(Cl)c(Cl)cnn1Cc1nnc(-c2ccccc2Br)o1 | 5.48* | i | i | i | CHO-K1 ctr=40.8*;KCNQ1 pot spec=-12.4;KCNQ2 pot confirm=12.5*;Kir2-1 sel=-33.5;KCNQ2 W236L pot=i
CN1CCN(CC#CC(C)(O)C2CC3C=CC2C3)CC1 (centres undefined) | 5.38* | i | i | i | CHO-K1 ctr=-3.2;KCNQ1 pot spec=-39.2;KCNQ2 pot confirm=-9.8;Kir2-1 sel=-36.8
S=C(NCc1cccs1)Nc1ccccc1 | 0.61 | i | x | x
CCCN1CCN(C(=O)C2CCN(S(=O)(=O)c3ccc4c(c3)NC(=O)C(C)S4)CC2)CC1 (centres undefined) | 0.03 | i | x | x
N=c1c2c(ncn1CCCO)Oc1c(ccc3ccccc13)C2c1ccccc1 (centres undefined) | x | i | x | x
CC(C)(C)C(=O)Nc1cccc(OC(F)(F)C(F)Cl)c1 (centres undefined) | 5.83* | i | i | i | CHO-K1 ctr=-14.8;KCNQ1 pot spec=11.2*;KCNQ2 pot confirm=29.9*;Kir2-1 sel=-40.4;KCNQ2 W236L pot=i
COc1cccc(NC(=O)Cn2c(=O)n(CCC(=O)NC3CCN(Cc4ccccc4)CC3)c(=O)c3ccccc32)c1 | 0.25 | i | x | x
Cc1cc(C(=O)CCC(=O)N2CCN(S(=O)(=O)c3ccccc3)CC2)c(C)s1 | 6.23* | i | i | i | CHO-K1 ctr=-13.5;KCNQ1 pot spec=-13.8;KCNQ2 pot confirm=11.3*;Kir2-1 sel=-32.3;KCNQ2 W236L pot=i
Cc1cc2[nH]c3c(c[n+](C)c4ccccc34)c2cc1C | x | i | i | i
Cc1occc1-c1nnc(SCC(=O)Nc2ccccc2-c2ccccc2)n1C | 0.05 | i | x | x
CC(OC(=O)c1cccc(-n2cnnn2)c1)C(=O)Nc1cccc(Cl)c1 (centres undefined) | 1.24 | i | i | i
Cc1ccc(CNC(=O)CNC(=O)[C@@H]2Cc3ccccc3CN2)cc1 | 0.08 | i | x | x
COc1cc(CN(C)CC2CCCN(CCc3ccc(F)cc3)C2)c(Cl)cc1O (centres undefined) | 0.49 | i | x | x
O=C(/C=C/c1ccc([N+](=O)[O-])cc1)c1cccs1 | x | i | x | x
CC(C)(C)OC(=O)N1CCC[C@H]1c1nnc(SCc2c(Cl)cccc2Cl)o1 | x | i | x | x
O=C(NCC(c1ccco1)N1CCc2ccccc21)c1ccccc1 (centres undefined) | x | i | x | x
CC(=O)c1cccc(NC(=S)NC2CCCCCCC2)c1 | 0.58 | i | x | x
COc1cccc(NC(=O)Nc2cccs2)c1 | 2.37 | i | x | x
Cc1cc(C)cc(NC(=O)Cn2c(-c3ccccc3Cl)nc3ccccc32)c1 | 1.06 | i | x | x
